Results on 22 compounds are retold here after PubChem BioAssay (Tox21).

Results filed as inconclusive are left out. Unmarked numbers belong to inactive results. Calls of active or inactive are those of the source. Calls follow the shape of the dose curve; as a rule, active = well fitted curve in the direction sought with a large enough effect in the repeat runs; inconclusive = weak or mixed curves; inactive = no such curve, though single readings can be large; an effect the other way counts as inactive or inconclusive.
% is scaled to controls: 0 for no effect and ±100 for the full control effect.

A short description of one test: qHTS assay to identify small molecule agonists of the retinoic acid receptor (RAR) signaling pathway (AID 1159553). Also: potency is read from the fitted curve at half-maximal effect. The note with it: C3RL4 RARE luciferase reporter, agonist, 6 h; series mostly up to 73.3 µM; activation: at the top concentration. In short, it runs like this: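 Compounds dissolved in DMSO were pinned onto C3RL4 cells seeded the previous day, and plates were held 6 hr at 37 C. RARE-driven luciferase output was then read by luminescence.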
A general note: Quantitative high-throughput screening tests each substance at several concentrations.
On to `CCCCc1c(C)nc(NCC)nc1OS(=O)(=O)N(C)C`, for which the “activation” value is -5.61%.
On the same count and under the same terms, with `CN1C[C@H](CNC(=O)OCc2ccccc2)C[C@@H]2c3cccc4c3c(cn4C)C[C@H]21` the figure was -6.64%; with `NS(=O)(=O)C(F)(F)C(F)(F)C(F)(F)C(F)(F)C(F)(F)C(F)(F)C(F)(F)C(F)(F)F`, 0.141%.
On to `CC(O)(CS(=O)(=O)c1ccc(F)cc1)C(=O)Nc1ccc(C#N)c(C(F)(F)F)c1` (centres undefined), for which the “activation” value was -0.219%.
On to `CCCCOC(=O)c1ccccc1C(=O)OCc1ccccc1`, for which the Potency result is “inactive”.
For `CO/C=C(/C(=O)OC)c1ccccc1COc1cccc(C(F)(F)F)n1`, the “activation” value was -11.5%.
Same read-out and setting: the figure for `COc1nn(C(=O)NS(=O)(=O)c2ccccc2OC(F)(F)F)c(=O)n1C` is 1.43%; for `CC(C)(OO)c1ccccc1` it is 1.22%; for `CCOS(C)(=O)=O` it is 1.53% [at 94.8 µM].
The same measure, in the same setting: with `CCCN(CCC)c1c([N+](=O)[O-])cc(S(C)(=O)=O)cc1[N+](=O)[O-]` the figure was -5.36%.
With `CN(C)c1ccc(N(C)C)cc1`, the Potency is 12.2 µM (active).
With `CCOP(=S)(OCC)SCn1nnc2ccccc2c1=O`, the “activation” value is -2.45%.
As for `O=C1c2ccccc2C(=O)C1C(=O)C(c1ccccc1)c1ccccc1`, the “activation” value was 0.598%.
The same measure, in the same setting: the figure for `c1cc2ccc3cccc4ccc(c1)c2c34` is -13.8% [at 94.8 µM]; for `CN1[C@@H]2CC[C@H]1CC(OC(=O)c1cc(Cl)cc(Cl)c1)C2` (some centres undefined) it is -12.8%.
On the same count and under the same terms, with `CCCC(=O)Cl` the figure was -0.103%.
As to `C[C@]12CC[C@H]3[C@@H](CCC4=CC(=O)CC[C@@H]43)[C@@H]1CC[C@@H]2OC(=O)CCC1CCCCC1`, the “activation” value is -14.9%.
The same measure, in the same setting: the figure for `O=NN1CCCCCC1` is -1.72%; for `COc1c(C(C)(C)C)cc([N+](=O)[O-])c(C)c1[N+](=O)[O-]` it is -1.83%.
The same measure, in the same setting: the figure for `OC(c1ccc(Cl)cc1)(c1ccc(Cl)cc1)c1cccnc1` is -7.89%; for `CCCCCCC#N` it is 0.873%; for `CC(C)(C)C(O)C(Oc1ccc(Cl)cc1)n1cncn1` (centres undefined) it is -31.7%.

The nature of a further test: qHTS assay to identify small molecule antagonists of the estrogen related receptor (ERR) signaling pathway - cell viability counter screen (AID 1224818).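 Also: viability measured after 17.5 h of compound exposure.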 The note with it: ERR reporter cell line viability counter screen; series mostly up to 92.2 µM; viability change, negative = cytotoxic: at the top concentration. The procedure, abridged: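 Cytotoxicity check run alongside the ERR antagonist screen: cells exposed to test compounds 17.5 h at 37 C, viability taken as CellTiter-Fluor fluorescence intensity.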
With `CC(O)(CS(=O)(=O)c1ccc(F)cc1)C(=O)Nc1ccc(C#N)c(C(F)(F)F)c1` (centres undefined), the “viability change, negative = cytotoxic” value is -4.25% [at 46.1 µM].
The same measure, in the same setting: the figure for `CCCCOC(=O)c1ccccc1C(=O)OCc1ccccc1` is 3.29%; for `c1cc2ccc3cccc4ccc(c1)c2c34` it is -0.356%.
Still for that read-out and setting: the figure for `CC(C)(C)C(O)C(Oc1ccc(Cl)cc1)n1cncn1` (centres undefined) is -0.0859%.

The next test is described as follows: qHTS assay to identify small molecule agonists of the estrogen related receptor (ERR) signaling pathway (AID 1224820). The conditions noted are these: ERR reporter cell line, luciferase agonist mode; series mostly up to 46.1 µM; activation: at the top concentration. In short, it runs like this:
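After 6 h plating (2,000 cells/well) and 18 h compound treatment at 37 C, ERR cells were lysed with One-Glo and luminescence read after 30 min at room temperature.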
As for `CC(O)(CS(=O)(=O)c1ccc(F)cc1)C(=O)Nc1ccc(C#N)c(C(F)(F)F)c1` (centres undefined), the “activation” value was -43.4%.
On to `CCCCOC(=O)c1ccccc1C(=O)OCc1ccccc1`, for which the “activation” value was 12.7% [at 92.2 µM].
Same read-out and setting: the figure for `c1cc2ccc3cccc4ccc(c1)c2c34` is -47.9% [at 92.2 µM].
